Data reported in PubChem BioAssay (Tox21).
Inconclusive results are not listed. Active and inactive are the calls of the source. Unless noted, calls follow the shape of the dose curve; as a rule, active = well fitted curve in the direction sought with a large enough effect in the repeat runs; inconclusive = weak or mixed curves; inactive = no such curve, though single readings can be large; an effect the other way counts as inactive or inconclusive.

Columns and labels:
[1] = qHTS RealTime-Glo MT Cell Viability Assay in HEK293 cells - 24 hour (AID 1224886); also: nearly all actives have a fitted effect of over 50% in size; also: potency is read from the fitted curve at half-maximal effect; as to activity change, negative = cytotoxicity: top concentration of the series differs between compounds; % is scaled to controls: 0 for no effect and ±100 for the full control effect
In short: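 Luminescence generated by NanoLuc from substrate produced by living HEK293 cells served as the viability signal. Each value reflects the reading at its stated time point during continuous 40 h compound exposure at 37 C.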

[2] = qHTS RealTime-Glo MT Cell Viability Assay in HEK293 cells - 8 hour (AID 1224887); also: nearly all actives have a fitted effect of over 50% in size; also: potency is read from the fitted curve at half-maximal effect
In short: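 HEK293 + NanoLuc + prosubstrate, 600 cells/well; 5 h, 37 C/5% CO2; compound 23 nL in DMSO by pintool; 37 C; luminescence read at 0, 8, 16, 24, 32 and 40 h time points.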

[3] = A CellTox Green Cytotoxicity Assay to monitor cytotoxicity in HEK293 cells - 16 hour (AID 1224888); also: nearly all actives have a fitted effect of over 35% in size; also: potency is read from the fitted curve at half-maximal effect
In short: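 Tox21 screen in HEK293: membrane-impermeant cyanine dye fluoresces on binding dead-cell DNA; compound pinned 5 h post-seeding, plates held at 37 C, signal read repeatedly through 40 h.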

[4] = qHTS RealTime-Glo MT Cell Viability Assay in HepG2 cells - 0 hour (AID 1224889); also: nearly all actives have a fitted effect of over 50% in size; also: potency is read from the fitted curve at half-maximal effect
In short: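 Tox21 10K library screened in qHTS format on HepG2 cells carrying RealTime-Glo reagents. Compounds were added after a 5 h preincubation, and the luminescent signal from continuous culture was measured repeatedly during 40 h treatment.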

[5] = A CellTox Green Cytotoxicity Assay to monitor cytotoxicity in HepG2 cells - 8 hour (AID 1224890); also: % is scaled to controls: 0 for no effect and ±100 for the full control effect; nearly all actives have a fitted effect of over 45% in size
In short: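 Measurements at 0, 8, 16, 24, 32 and 40 h of treatment captured CellTox Green fluorescence in HepG2 cells that had been co-plated with reagent and preincubated 5 h at 37 C/5% CO2.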

[6] = qHTS assay to identify small molecule antagonists of the androgen receptor (AR) signaling pathway using the MDA cell line in the presence of 0.5 nM R1881 - cell viability counter screen (AID 1259242); also: nearly all actives have a fitted effect of over 45% in size; also: potency is read from the fitted curve at half-maximal effect
In short: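 Concentration-response screen of compounds for toxicity in MDA-kb2 reporter cells: 16 hr at 37C with 0.5 nM R1881, endpoint live-cell protease fluorescence measured in the reporter wells.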

[7] = qHTS assay to identify small molecule HDAC inhibitors - cell viability counter screen (AID 1259365); also: series mostly up to about 92 µM; % is scaled to controls: 0 for no effect and ±100 for the full control effect; nearly all actives have a fitted effect of over 50% in size
In short: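 Wild-type HCT-116 cells, 1,500/well, cultured overnight, then compound-treated 2 h at 37 C. Viability measured as ATP luminescence with CellTiter-Glo after 30 min at room temperature.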

[8] = qHTS assay to identify small molecule antagonists of the sonic hedgehog signaling (Shh) pathway - cell viability counter screen (AID 1259367); also: nearly all actives have a fitted effect of over 55% in size; also: potency is read from the fitted curve at half-maximal effect
In short: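 CellTiter-Fluor signal in conditioned medium-stimulated 3T3 Gli1-Luc cells, 23 hr compound exposure, 37C.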

[9] = qHTS assay to identify small molecule agonists of the sonic hedgehog signaling (Shh) pathway (AID 1259368; calls by dose curve;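 also: NIH/3T3-derived 3T3Gli1-Luc cells carrying a stable Gli1-driven firefly luciferase reporter; series mostly up to about 92 µM; % is scaled to controls: 0 for no effect and ±100 for the full control effect; nearly all actives have a fitted effect of over 15% in size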)
In short: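 Hedgehog pathway agonism scored by increased firefly luciferase luminescence in 3T3Gli1-Luc cells treated 24 hr at 37 C; detection used a 30 min room-temperature reagent incubation.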

[10] = biological target: Estrogen receptor beta (Homo sapiens) (UniProt Q92731); assay: qHTS assay to identify small molecule agonists of the estrogen receptor beta (ER-beta) signaling pathway (AID 1259377; active = well fitted activation curve with a large enough effect in the signal ratio in the repeat runs, not every such curve was filed as active; the % refers to the signal ratio; also: % is scaled to controls: 0 for no effect and ±100 for the full control effect)
Estrogen receptor beta (Homo sapiens), sequence (Q92731 whole entry, looked up): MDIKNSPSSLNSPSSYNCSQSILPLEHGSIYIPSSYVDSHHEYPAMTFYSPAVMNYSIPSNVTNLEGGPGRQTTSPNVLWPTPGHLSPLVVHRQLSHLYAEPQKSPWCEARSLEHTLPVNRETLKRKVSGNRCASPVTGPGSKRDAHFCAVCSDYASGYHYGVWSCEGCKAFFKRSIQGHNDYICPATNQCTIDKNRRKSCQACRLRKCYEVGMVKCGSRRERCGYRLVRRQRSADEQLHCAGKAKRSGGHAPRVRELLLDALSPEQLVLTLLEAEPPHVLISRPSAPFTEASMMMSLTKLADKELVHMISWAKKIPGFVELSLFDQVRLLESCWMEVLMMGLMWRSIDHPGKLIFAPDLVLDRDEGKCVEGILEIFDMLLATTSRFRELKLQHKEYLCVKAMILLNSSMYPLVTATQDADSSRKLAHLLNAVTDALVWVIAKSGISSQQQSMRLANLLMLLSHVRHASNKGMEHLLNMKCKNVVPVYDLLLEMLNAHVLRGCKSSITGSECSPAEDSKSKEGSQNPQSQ
In short: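 ER-beta-UAS-bla HEK293T cells in medium with 2% charcoal-stripped FBS were exposed to compounds for 16 h at 37C. Beta-lactamase reporter activity was read as fluorescence after 2 h with LiveBLAzer B/G FRET substrate at room temperature.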

[11] = biological target: Estrogen receptor beta (Homo sapiens) (UniProt Q92731); assay: qHTS assay to identify small molecule antagonists of the estrogen receptor beta (ER-beta) signaling pathway (AID 1259378; active = well fitted inhibition curve with a large enough effect in the signal ratio in the repeat runs, not every such curve was filed as active; the % refers to the signal ratio; also: % is scaled to controls: 0 for no effect and ±100 for the full control effect)
In short: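 Antagonist mode: compounds added to beta-lactamase reporter HEK293T ER-beta-UAS cells stimulated with E2 (1nM final), 16 hr at 37C. LiveBLAzer B/G FRET substrate, 2 hours room temperature, fluorescence read-out.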

[12] = qHTS assay to identify small molecule agonists of the estrogen receptor beta (ER-beta) signaling pathway - cell viability counter screen (AID 1259380); also: nearly all actives have a fitted effect of over 30% in size; also: potency is read from the fitted curve at half-maximal effect
In short: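 Measured: luminescence from CellTiter-Glo after 30 min at room temperature, added to wells already read for the LiveBLAzer FRET reporter (2 hr substrate); ER-beta-UAS-bla HEK293T cells had 16 hr compound treatment at 37C, 5% CO2.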

[13] = biological target: Estrogen receptor (Homo sapiens) (UniProt P03372); assay: qHTS assay to identify small molecule antagonists of the estrogen receptor alpha (ER-alpha) signaling pathway using the BG1 cell line in the presence of 0.1 nM 17-beta-estradiol (AID 1259244); also: nearly all actives have a fitted effect of over 50% in size; also: potency is read from the fitted curve at half-maximal effect
Estrogen receptor (Homo sapiens), sequence (P03372 whole entry, looked up): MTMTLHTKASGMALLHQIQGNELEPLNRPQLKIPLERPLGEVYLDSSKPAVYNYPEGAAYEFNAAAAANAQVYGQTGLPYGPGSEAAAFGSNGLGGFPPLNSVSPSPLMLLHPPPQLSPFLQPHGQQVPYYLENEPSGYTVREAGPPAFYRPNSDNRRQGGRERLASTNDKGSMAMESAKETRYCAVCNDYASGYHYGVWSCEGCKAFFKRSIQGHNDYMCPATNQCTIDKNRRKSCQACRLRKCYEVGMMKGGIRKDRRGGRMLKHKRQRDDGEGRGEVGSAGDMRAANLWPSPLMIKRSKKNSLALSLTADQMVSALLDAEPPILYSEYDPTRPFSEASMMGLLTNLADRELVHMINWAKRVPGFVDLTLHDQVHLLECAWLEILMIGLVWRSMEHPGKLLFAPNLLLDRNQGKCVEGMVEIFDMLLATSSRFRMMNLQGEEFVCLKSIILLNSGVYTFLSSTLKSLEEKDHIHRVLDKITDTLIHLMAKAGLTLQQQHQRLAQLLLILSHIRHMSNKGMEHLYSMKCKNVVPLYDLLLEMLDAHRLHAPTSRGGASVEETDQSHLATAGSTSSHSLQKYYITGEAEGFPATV
In short: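 Compounds were tested against 0.1 nM (final) 17beta-estradiol in VM7Luc4E2 cells, which express full-length ER-alpha and an ERE-luciferase reporter; luminescence was recorded following 22 h exposure.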

[14] = qHTS assay to identify small molecule HDAC inhibitors (AID 1259364); also: potency is read from the fitted curve at half-maximal effect;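 also: wild-type HCT-116 cells with endogenous class I/II HDAC activity; nearly all actives have a fitted effect of over 45% in size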
In short: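 Screening used wild-type human colon HCT-116 cells incubated overnight, dosed with compounds for 2 hours, and assayed with a homogeneous luminogenic HDAC I/II reagent for 30 minutes at room temperature.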

[15] = qHTS assay to identify small molecule agonists of the sonic hedgehog signaling (Shh) pathway - cell viability counter screen (AID 1259366); also: nearly all actives have a fitted effect of over 50% in size; also: potency is read from the fitted curve at half-maximal effect
In short: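 NIH/3T3-derived Gli1-Luc reporter cells, 2,000 per well, received compound after 4 h and were treated about 23 h at 37C. Viability measured in the same wells by CellTiter-Fluor fluorescence after 1 h.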

[16] = qHTS assay to identify small molecule agonists of the androgen receptor (AR) signaling pathway in the presence of an antagonist - cell viability counter screen (AID 1259379); also: nearly all actives have a fitted effect of over 25% in size; also: potency is read from the fitted curve at half-maximal effect
In short: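 MDA-kb2 viability measured by CellTiter-Fluor fluorescence in the same wells as the luciferase signal; nilutamide 3.0uM final; 15-point compound titration; 16 hr at 37C.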

[17] = qHTS assay to identify small molecule antagonists of the sonic hedgehog signaling (Shh) pathway (AID 1259369; calls by dose curve; also: nearly all actives have a fitted effect of over 45% in size; also: potency is read from the fitted curve at half-maximal effect)
In short: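 NIH/3T3 stable Gli1-Luc clone, 2,000 cells/well, 4hr settle; cpd + conditioned medium 24hr; Luc reagent 30min RT; luminescence.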

[18] = biological target: Androgen receptor (Homo sapiens) (UniProt P10275); assay: qHTS assay to identify small molecule antagonists of the androgen receptor (AR) signaling pathway using the MDA cell line in the presence of 0.5 nM R1881 (AID 1259243); also: nearly all actives have a fitted effect of over 50% in size; also: potency is read from the fitted curve at half-maximal effect
Androgen receptor (Homo sapiens), sequence (P10275 whole entry, looked up): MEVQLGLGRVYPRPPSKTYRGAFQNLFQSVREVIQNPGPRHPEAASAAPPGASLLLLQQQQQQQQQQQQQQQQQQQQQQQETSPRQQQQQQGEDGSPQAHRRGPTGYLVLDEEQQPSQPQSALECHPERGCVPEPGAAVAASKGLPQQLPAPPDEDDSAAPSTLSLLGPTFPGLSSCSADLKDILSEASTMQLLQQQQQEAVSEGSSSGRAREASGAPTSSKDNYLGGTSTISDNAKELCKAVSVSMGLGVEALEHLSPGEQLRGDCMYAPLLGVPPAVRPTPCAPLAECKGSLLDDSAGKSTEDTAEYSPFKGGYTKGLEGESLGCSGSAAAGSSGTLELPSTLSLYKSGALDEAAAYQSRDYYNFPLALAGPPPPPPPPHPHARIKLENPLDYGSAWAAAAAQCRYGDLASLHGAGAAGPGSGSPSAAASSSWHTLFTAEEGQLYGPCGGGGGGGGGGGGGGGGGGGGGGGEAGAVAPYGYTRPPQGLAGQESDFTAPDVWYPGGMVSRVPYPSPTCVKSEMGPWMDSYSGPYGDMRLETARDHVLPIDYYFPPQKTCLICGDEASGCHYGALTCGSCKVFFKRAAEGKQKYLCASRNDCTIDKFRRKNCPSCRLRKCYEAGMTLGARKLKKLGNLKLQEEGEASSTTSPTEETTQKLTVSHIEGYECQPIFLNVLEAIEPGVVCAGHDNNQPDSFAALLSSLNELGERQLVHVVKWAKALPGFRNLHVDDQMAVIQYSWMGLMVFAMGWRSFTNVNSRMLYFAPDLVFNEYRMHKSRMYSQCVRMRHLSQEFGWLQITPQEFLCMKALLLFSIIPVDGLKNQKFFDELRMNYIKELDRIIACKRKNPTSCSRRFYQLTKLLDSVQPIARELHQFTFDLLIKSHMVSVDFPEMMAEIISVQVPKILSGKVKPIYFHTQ
In short: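 With R1881 held at 0.5 nM (final), compound effects on MMTV-luciferase expression in MDA-kb2 cells were scored by luminescence after a 16 hr, 37C incubation.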

[19] = qHTS assay to identify small molecule phospholipidosis (PLD) inducers (AID 1259344; active = well fitted curve in the direction sought with a large enough effect; an effect the other way counts as inactive or inconclusive; also: % is scaled to controls: 0 for no effect and ±100 for the full control effect)
In short: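 Accumulated phospholipid, stained red by LipidTOX during 24 h compound treatment of HepG2 cells at 37 C, is quantified from images as pit number and intensity, normalised per cell using Hoechst-stained nuclei.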

[20] = qHTS assay to identify small molecule antagonists of the estrogen receptor alpha (ER-alpha) signaling pathway using the BG1 cell line in the presence of 0.1 nM 17-beta-estradiol - cell viability counter screen (AID 1259241); also: potency is read from the fitted curve at half-maximal effect; nearly all actives have a fitted effect of over 40% in size
In short: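 VM7Luc4E2 cells (endogenous full-length ER-alpha, 4xERE-luciferase), cultured 5 days in charcoal-stripped serum, exposed to compounds with 0.1 nM 17beta-estradiol (final) for 22 hr at 37C. Viability read in same wells as live-cell protease fluorescence after 30 min.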

COc1cc2ncnc(Nc3cccc(Cl)c3)c2cc1OC
inactive: activity change, negative = cytotoxicity [1] -2.37% [at 15.8 µM] | activity change, negative = cytotoxicity [2] -3.64% [at 15.8 µM] | activity change [3] -3.26% [at 15.8 µM, stronger effect = higher value] | activity change, negative = cytotoxicity [4] -27.3% [at 15.8 µM] | cytotoxicity increase [5] -18% [at 15.8 µM] | viability change, negative = cytotoxic [6] -6.19% [at 19 µM] | activity change, negative = cytotoxicity [7] 2.53% [at 19 µM] | viability change, negative = cytotoxic [8] -19.1% [at 19 µM] | activity change [9] -3.79% [at 18.9 µM, stronger effect = higher value] | activation [10] -5.03% [at 19 µM] | activity, negative = inhibition [11] -15.9% [at 19 µM] | activity change, negative = cytotoxicity [12] -15.7% [at 19 µM]

CCN(CC)c1ccc(N=Nc2ccccc2)cc1
inactive: Potency [3] | Potency [4] | Potency [5] | Potency [13] | Potency [7] | outcome [10] | Potency [11]
active: Potency [1] 49 µM | Potency [2] 43.6 µM | Potency [14] 27.3 µM | Potency [15] 30.6 µM | Potency [8] 34.4 µM | Potency [16] 27.3 µM | Potency [12] 17.2 µM

CCc1cccc(CC)c1
inactive: Potency [1] | Potency [2] | Potency [3] | Potency [4] | Potency [5] | Potency [6] | Potency [13] | Potency [7] | Potency [15] | Potency [8] | Potency [9] | Potency [17] | outcome [10] | Potency [11] | Potency [16]

C=CC(C)(C)O
inactive: Potency [1] | Potency [2] | Potency [3] | Potency [4] | Potency [5] | Potency [6] | Potency [18] | Potency [13] | Potency [14] | Potency [7] | Potency [15] | Potency [8] | Potency [9] | Potency [17] | outcome [10] | Potency [11] | Potency [16] | Potency [12]

CCC(C)(C)c1ccc(CC(C)CN2C[C@@H](C)O[C@@H](C)C2)cc1 (some centres not stated)
inactive: Potency [1] | Potency [2] | Potency [4] | Potency [6] | Potency [13] | Potency [19] | Potency [14] | Potency [7] | Potency [15] | Potency [8] | Potency [9] | Potency [16]
active: Potency [3] 23.9 µM | Potency [12] 26.6 µM

Cc1ccc(S(=O)(=O)C(I)I)cc1
inactive: Potency [14] | Potency [7] | Potency [9]
active: Potency [1] 12.3 µM | Potency [2] 24.5 µM | Potency [3] 43.6 µM | Potency [4] 12.3 µM | Potency [20] 77 µM | Potency [6] 48.6 µM | Potency [18] 15.4 µM | Potency [13] 13.7 µM | Potency [15] 6.11 µM | Potency [8] 7.7 µM | Potency [17] 1.22 µM | Potency [16] 68.6 µM | Potency [12] 21.7 µM

Oc1ccc(C2(c3ccc(O)c(C4CCCCC4)c3)CCCCC2)cc1C1CCCCC1
inactive: Potency [3] | Potency [4] | Potency [7] | Potency [9]
active: Potency [1] 38.9 µM | Potency [2] 43.6 µM | Potency [6] 43.3 µM | Potency [13] 43.3 µM | Potency [15] 19.3 µM | Potency [8] 21.7 µM | Potency [17] 12.2 µM | Potency [16] 43.3 µM | Potency [12] 19.3 µM
